From PubChem BioAssay (NCI)
About 79,000 compounds went through this panel and 15% of them were active in at least one assay; those are over-represented in the sample as a whole. Calls of active or inactive are those of the source. Cut-off read from the data, not from the text of the source: active = growth inhibition above about 70%; inactive = the rest.

Experiments:
[1] = NCI Yeast Anticancer Drug Screen. Data for the rad52 strain (AID 147);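 note: 0% = growth of vehicle-treated control cultures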; settings: S. cerevisiae rad52 mutant growth inhibition, active compounds read high
Outline: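 Here a repair-compromised yeast strain receives each compound; its growth is then quantified and normalised to vehicle-only controls.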

[2] = NCI Yeast Anticancer Drug Screen. Data for the wt1 strain (AID 149);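 note: 0% = growth of vehicle-treated wt1 cultures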; settings: S. cerevisiae wt1 strain (SPY 50644) growth inhibition, active compounds read high
Outline: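 Using yeast strain wt1, compound-induced growth inhibition was determined against vehicle-treated cultures.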

[3] = NCI Yeast Anticancer Drug Screen. Data for the rad50EPP+ strain (AID 151);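 note: 0% = growth of vehicle-treated control cultures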; settings: S. cerevisiae rad50 mutant strain, active compounds read high
Outline: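 Read-out is yeast growth inhibition relative to vehicle; cells used were the rad50EPP+ strain.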

[4] = NCI Yeast Anticancer Drug Screen. Data for the mgt1 strain (AID 153); settings: S. cerevisiae mgt1 mutant growth inhibition, active compounds read high
Outline: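 Measured: inhibition of mgt1 yeast growth by compound, normalized to vehicle-treated cultures.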

[5] = NCI Yeast Anticancer Drug Screen. Data for the rad50 strain (AID 155);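 note: 0% = growth of vehicle-only cultures of the same strain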; settings: S. cerevisiae rad50 strain growth inhibition, active compounds read high
Outline: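 Relative growth inhibition (compound vs vehicle) was measured in yeast with a defined repair-gene alteration.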

[6] = NCI Yeast Anticancer Drug Screen. Data for the mec2-1 strain (AID 157); settings: S. cerevisiae mec2-1 strain, active compounds read high
Outline: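 Using mec2-1 yeast: add compound, measure growth, express inhibition versus vehicle-treated cultures.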

[7] = NCI Yeast Anticancer Drug Screen. Data for the rad14 strain (AID 159);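 note: 0% = growth of vehicle-treated control cultures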; settings: S. cerevisiae rad14 strain growth inhibition, active compounds read high
Outline: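 Screen for anticancer potential: a yeast strain altered in DNA damage repair is grown with compound, and reduced growth is quantified against vehicle controls.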

[8] = NCI Yeast Anticancer Drug Screen. Data for the sgs1 mgt1 strain (AID 161);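 note: 0% = growth of cultures given vehicle only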; settings: S. cerevisiae sgs1 mgt1 strain, active compounds read high
Outline: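 Compounds are added to genetically altered yeast, and growth is compared with cultures given vehicle alone to give percent inhibition.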

[9] = NCI Yeast Anticancer Drug Screen. Data for the CLN2oe strain (AID 163);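 note: 0% = growth of vehicle-only control cultures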; settings: S. cerevisiae CLN2oe strain, active compounds read high
Outline: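 Whole-cell yeast growth assay. A strain engineered for altered cell-cycle control received compound, and inhibition relative to vehicle-treated cultures was recorded.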

[10] = NCI Yeast Anticancer Drug Screen. Data for the cln2 rad14 strain (AID 165);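 note: 0% = growth equal to vehicle treated cultures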; settings: S. cerevisiae cln2 rad14 strain, active compounds read high
Outline: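 Yeast strain cln2 rad14, bearing defects in cell cycle control and DNA repair, serves as the test system; values reflect growth inhibition compared with vehicle.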

[11] = NCI Yeast Anticancer Drug Screen. Data for the bub3 strain (AID 167); settings: S. cerevisiae bub3 mutant strain, active compounds read high
Outline: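 Screening used yeast with an engineered genetic alteration affecting cell cycle control. Compound-exposed cultures were compared with vehicle cultures, and reduced growth was taken as inhibition.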

[12] = NCI Yeast Anticancer Drug Screen. Data for the wt2 strain (AID 169);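 note: 0% = growth of vehicle-treated yeast cultures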; settings: S. cerevisiae wt2 strain growth inhibition, active compounds read high
Outline: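 Treated yeast vs. vehicle-treated yeast: growth inhibition determined.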

[13] = NCI Yeast Anticancer Drug Screen. Data for the mlh1 strain (AID 171);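 note: 0% = growth of vehicle-treated control cultures of the same strain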; settings: S. cerevisiae mlh1 strain growth inhibition, active compounds read high
Outline: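 A yeast strain with a defined genetic lesion serves as the test organism. Cultures receive compound or vehicle, and growth is measured.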

[14] = NCI Yeast Anticancer Drug Screen. Data for the sgs1 strain (AID 173);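 note: 0% = growth of vehicle-only control cultures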; settings: S. cerevisiae sgs1 mutant, active compounds read high
Outline: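 A genetically defined yeast mutant is incubated with the test compound, and its growth is compared to that of the same strain given vehicle.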

[15] = NCI Yeast Anticancer Drug Screen. Data for the mlh1 rad18 strain (AID 175); settings: S. cerevisiae mlh1 rad18 strain growth inhibition, active compounds read high
Outline: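 Steps: expose repair-defective yeast to compound; measure growth; express inhibition against vehicle-treated controls.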

[16] = NCI Yeast Anticancer Drug Screen. Data for the rad18 strain (AID 177); settings: S. cerevisiae rad18 mutant growth inhibition, active compounds read high
Outline: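 Measured value is growth inhibition of a yeast strain bearing a DNA repair alteration, referenced to vehicle-treated cells.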

[17] = at 5.0 µM (retest, dose inferred, filed as 0.5)
[18] = at 50.0 µM (retest, dose inferred, filed as 5.0)

Measured: growth inhibition

Cc1ccc([N+]2=NC(c3ccccc3)=NN(c3ccccc3)C2)cc1
active: [1]; at 33.0 µM 90% | [1]; at 100.0 µM 96% | [2]; at 100.0 µM 96% | [4]; at 33.0 µM 89% | [4]; at 100.0 µM 97% | [5]; at 33.0 µM 84% | [5]; at 50.0 µM 97% | [5]; at 100.0 µM 95% | [6]; at 50.0 µM 91.8% | [6]; at 100.0 µM 96% | [7]; at 100.0 µM 96% | [8]; at 50.0 µM 95.3% | [9]; at 100.0 µM 96% | [10]; at 50.0 µM 95.8% | [11]; at 33.0 µM 94% | [11]; [18] 98% | [11]; at 50.0 µM 97.2% | [11]; at 100.0 µM 96% | [12]; at 33.0 µM 83% | [12]; at 100.0 µM 97% | [13]; at 33.0 µM 78% | [13]; at 100.0 µM 97% | [14]; at 33.0 µM 87% | [14]; at 100.0 µM 97% | [15]; at 50.0 µM 97.2% | [16]; at 33.0 µM 90% | [16]; at 100.0 µM 96%
inactive: [1]; at 1.2 µM 9% | [1]; at 3.7 µM 15% | [1]; at 11.0 µM 19% | [2]; at 1.2 µM 1% | [2]; at 3.7 µM 5% | [2]; at 11.0 µM 8% | [2]; at 33.0 µM 27% | [3]; at 1.2 µM 5% | [3]; at 3.7 µM 15% | [3]; at 11.0 µM 35% | [3]; at 33.0 µM 45% | [3]; at 100.0 µM 45% | [4]; at 1.2 µM 7% | [4]; at 3.7 µM 9% | [4]; at 11.0 µM 9% | [5]; at 1.2 µM 6% | [5]; at 3.7 µM 0% | [5]; [17] 15% | [5]; at 11.0 µM 2% | [5]; [18] 41% | [6]; at 1.2 µM -1% | [6]; at 3.7 µM -3% | [6]; [17] 2% | [6]; at 11.0 µM 1% | [6]; at 33.0 µM 65% | [6]; [18] 16% | [7]; at 1.2 µM 5% | [7]; at 3.7 µM 5% | [7]; at 11.0 µM 18% | [7]; at 33.0 µM 44% | [8]; [17] 10% | [8]; [18] 12% | [9]; at 1.2 µM 2% | [9]; at 3.7 µM -1% | [9]; at 11.0 µM 2% | [9]; at 33.0 µM 46% | [10]; [17] 11% | [10]; [18] 69% | [11]; at 1.2 µM 0% | [11]; at 3.7 µM -1% | [11]; [17] -2% | [11]; at 11.0 µM 12% | [12]; at 1.2 µM 0% | [12]; at 3.7 µM 4% | [12]; at 11.0 µM 7% | [13]; at 1.2 µM 1% | [13]; at 3.7 µM 4% | [13]; at 11.0 µM 7% | [14]; at 1.2 µM 0% | [14]; at 3.7 µM 1% | [14]; at 11.0 µM 5% | [15]; [17] 3% | [15]; [18] 45% | [16]; at 1.2 µM 2% | [16]; at 3.7 µM 11% | [16]; at 11.0 µM 11%

Cc1ccc2c(c1)C1(SC(C)C(=O)N1c1ccc(Cl)cc1)C(=O)N2 (stereo unspecified)
inactive: [1]; at 1.2 µM 0% | [1]; at 3.7 µM 4% | [1]; at 11.0 µM 16% | [2]; at 1.2 µM 0% | [2]; at 3.7 µM 5% | [2]; at 11.0 µM 4% | [2]; at 33.0 µM 55% | [3]; at 1.2 µM -2% | [3]; at 3.7 µM -1% | [3]; at 11.0 µM 1% | [3]; at 33.0 µM -2% | [3]; at 100.0 µM -3% | [4]; at 1.2 µM -5% | [4]; at 3.7 µM -6% | [4]; at 11.0 µM 3% | [5]; at 1.2 µM -2% | [5]; at 3.7 µM 1% | [5]; [17] 12% | [5]; at 11.0 µM 9% | [6]; at 1.2 µM -2% | [6]; at 3.7 µM 5% | [6]; [17] -12% | [6]; at 11.0 µM 12% | [6]; [18] 17% | [7]; at 1.2 µM -3% | [7]; at 3.7 µM 3% | [7]; at 11.0 µM 12% | [8]; [17] 8% | [9]; at 1.2 µM -1% | [9]; at 3.7 µM -11% | [9]; at 11.0 µM 4% | [10]; [17] 4% | [10]; [18] 49% | [11]; at 1.2 µM 3% | [11]; at 3.7 µM 10% | [11]; [17] 19% | [11]; at 11.0 µM 30% | [12]; at 1.2 µM -2% | [12]; at 3.7 µM 1% | [12]; at 11.0 µM 8% | [13]; at 1.2 µM -1% | [13]; at 3.7 µM 3% | [13]; at 11.0 µM 17% | [14]; at 1.2 µM 2% | [14]; at 3.7 µM 7% | [14]; at 11.0 µM 25% | [15]; [17] 51%
active: [1]; at 33.0 µM 96% | [1]; at 100.0 µM 99% | [2]; at 100.0 µM 99% | [4]; at 33.0 µM 94% | [4]; at 100.0 µM 99% | [5]; at 33.0 µM 94% | [5]; [18] 97% | [5]; at 50.0 µM 98.8% | [5]; at 100.0 µM 99% | [6]; at 33.0 µM 85% | [6]; at 50.0 µM 98.5% | [6]; at 100.0 µM 99% | [7]; at 33.0 µM 96% | [7]; at 100.0 µM 99% | [8]; [18] 94% | [8]; at 50.0 µM 99.4% | [9]; at 33.0 µM 91% | [9]; at 100.0 µM 99% | [10]; at 50.0 µM 97.7% | [11]; at 33.0 µM 90% | [11]; [18] 88% | [11]; at 50.0 µM 74.5% | [11]; at 100.0 µM 99% | [12]; at 33.0 µM 98% | [12]; at 100.0 µM 99% | [13]; at 33.0 µM 95% | [13]; at 100.0 µM 99% | [14]; at 33.0 µM 94% | [14]; at 100.0 µM 99% | [15]; [18] 98% | [15]; at 50.0 µM 99%
